Compounds with a hit are over-represented: about 0.65% of the library has one in this group of screens.
TcdB inh – blocks C. difficile toxin B glycohydrolase activity | hit rate 0.24% among 350,000 | AID 652162 | inhibition, % at 9.99 µM | TcdB glycohydrolase enzymatic assay, plate reader; in the data active = inhibition above about 10%
PrP 5UTR inh – suppresses PrP 5' UTR mRNA reporter expression; cell-based PrP 5' UTR mRNA reporter, plate reader; inhibition, % (no concentration beside the values); hit rate 0.35% among 340,000; AID 488862; in the data active = inhibition above about 52%
Mtb UGM inh – Mtb UDP-galactopyranose mutase inhibition. P9WIQ1. purified UGM, fluorescence polarization probe displacement. inhibition, % at 10 µM. hit rate 0.06% among 320,000; in the data active = inhibition above about 10%, passing the limit was not always enough
Y pestis TopoI – Y. pestis Topo-I inhibition via cleavage products; activity, % at 10 µM; hit rate 0.064% among 360,000; Y. pestis Topo-I cleavage product accumulation, plate reader; in the data active = activity above about 50%, passing the limit was not always enough
Vc quorum ag – induces V. cholerae light production without autoinducers | hit rate 0.16% among 350,000 | activation, % at 18.7 µM | V. cholerae BH1578 lux reporter, luminescence, 6 h; in the data active = activation mostly above about 9.7%, no sharp cut-off
PrP UTR cherry – prion 5' UTR mRNA inhibition, cherry-pick retest; shares compounds with PrP 5UTR inh; cell-based prion protein 5' UTR reporter, plate reader; inhibition, % at 2.5 µM; hit rate 48% among 1,100; AID 504592; in the data active = inhibition above about 54%
Large screens that a line does not name were inactive (follow-up assays come after a bar, where shown); ! = repeats disagree.

C[C@@H]1CN([C@H](C)CO)C(=O)c2cc(NS(=O)(=O)c3ccccc3)ccc2O[C@@H]1CN(C)Cc1ccccc1	none (no result: PrP 5UTR inh, Mtb UGM inh, Y pestis TopoI, Vc quorum ag)
O=C(Nc1nccs1)c1cc2c(s1)CCCCC2	PrP 5UTR inh 63.7 (no result: TcdB inh) | PrP UTR cherry 72.1
CCN(CCCl)c1cc(CN(C)C)cc(NC(=O)c2ccc(C(=O)Nc3cc(CN(C)C)cc(N(CC)CCCl)c3)cc2)c1	PrP 5UTR inh 95 (no result: Mtb UGM inh, Vc quorum ag) | PrP UTR cherry 91
CNC(=O)Oc1cccc(-c2cn3cc(Cl)ccc3n2)c1	none (no result: TcdB inh, Mtb UGM inh)
CC(C)(C)C(=O)Nc1ccc(NC(=O)c2ccco2)nc1	PrP 5UTR inh 88 | PrP UTR cherry 94
CCCNC(=O)[C@H]1[C@H](CO)[C@H]2Cn3c(ccc(-c4ccc(OC)cc4)c3=O)[C@H]2N1CC	none (no result: PrP 5UTR inh, Mtb UGM inh, Y pestis TopoI, Vc quorum ag)
COc1ccc(N/C=C/C(=O)c2cc(OC)c(OC)c(OC)c2)cc1	PrP 5UTR inh 71.0 | PrP UTR cherry 89.2
CO[C@H]1CN(C)C(=O)c2ccc(NS(=O)(=O)c3ccccc3Cl)cc2OC[C@H](C)NC[C@@H]1C	none (no result: PrP 5UTR inh, Mtb UGM inh, Y pestis TopoI, Vc quorum ag)
CC(=O)O[C@@]12CO[C@@H]1C[C@H](O)[C@@]1(C)C(=O)[C@H](O)C3=C(C)[C@@H](OC(=O)[C@H](O)[C@@H](NC(=O)c4ccccc4)c4ccccc4)C[C@@](O)([C@@H](OC(=O)c4ccccc4)C12)C3(C)C (stereo not given in full)	none
CC(=O)O[C@H]1[C@H]2O[C@]23[C@@H]2CC[C@]4(O)C[C@@H](O)CC[C@]4(C)C2CC[C@]3(C)[C@H]1c1ccc(=O)oc1 (stereo not given in full)	PrP 5UTR inh 94 (no result: TcdB inh) | PrP UTR cherry 91
Cc1nccn1CCCNCc1c(C(=O)N2CCCCCCC2)nc2ccc(Cl)cn12	PrP 5UTR inh 84 (no result: TcdB inh) | PrP UTR cherry inactive
CN1C(CCl)Nc2cc(Cl)c(S(N)(=O)=O)cc2S1(=O)=O (stereo not given)	PrP 5UTR inh 76.7 (no result: Mtb UGM inh) | PrP UTR cherry inactive
CC[C@H](C)[C@@H](C(=O)N1CCCC1c1nccs1)N(C)C(=O)[C@H](CC(C)C)N(C)C(=O)[C@H](Cc1ccc(OC)cc1)N(C)C(=O)/C=C(\C)OC (stereo not given in full)	none (no result: Mtb UGM inh)
CCn1c(SCC(=O)Nc2ccc(N(C)C)cc2)nnc1-c1cccc(C)c1	PrP 5UTR inh 64 (no result: TcdB inh) | PrP UTR cherry inactive
COc1ccc(S(=O)(=O)Nc2ccc3c(c2)C(=O)N([C@@H](C)CO)C[C@@H](C)[C@H](CN(C)C(=O)CCC(F)(F)F)OCCCC[C@@H](C)O3)cc1	none (no result: PrP 5UTR inh, Mtb UGM inh, Y pestis TopoI, Vc quorum ag)
C[C@@H]1CN([C@@H](C)CO)C(=O)c2cc(NC(=O)CCC(F)(F)F)ccc2O[C@@H]1CN(C)C	none (no result: PrP 5UTR inh, Mtb UGM inh, Y pestis TopoI, Vc quorum ag)
COc1ccccc1C(=O)Nc1ccc2c(c1)C(=O)N(C)C[C@H](OC)[C@H](C)CN[C@H](C)CO2	none (no result: PrP 5UTR inh, Mtb UGM inh, Y pestis TopoI, Vc quorum ag)
COC(=O)c1ccc(Cn2cc(/C=C\[N+](=O)[O-])c3ccccc32)o1	PrP 5UTR inh 52 | PrP UTR cherry inactive
COc1cc(C2C(C#N)=C(N)Oc3cc(N)ccc32)cc(OC)c1OC (stereo not given)	PrP 5UTR inh 67 (no result: TcdB inh) | PrP UTR cherry 88
O=C(NCN1CCN(c2ccccc2F)CC1)c1ccccc1	none (no result: TcdB inh)
C[C@@H]1CN([C@@H](C)CO)C(=O)c2cc(NS(=O)(=O)c3ccccc3)ccc2O[C@@H]1CN(C)S(=O)(=O)c1cn(C)cn1	none (no result: PrP 5UTR inh, Mtb UGM inh, Y pestis TopoI, Vc quorum ag)
CC(=O)O[C@H]1C(=O)[C@]2(C)[C@H]([C@H](OC(=O)c3ccccc3)[C@]3(O)C[C@H](OC(=O)[C@H](O)[C@@H](NC(=O)c4ccccc4)c4ccccc4)C(C)=C1C3(C)C)[C@]1(OC(C)=O)CO[C@@H]1C[C@@H]2O	PrP 5UTR inh 53.0 | PrP UTR cherry 88.9
CC(=O)c1c(C)[nH]c(C(=O)COC(=O)CCCOc2ccccc2)c1C	PrP 5UTR inh 58 | PrP UTR cherry inconclusive
CCn1c(SCC(=O)Nc2cc(C)on2)nnc1-c1cccc(C)c1	none
CN(C)CC/C=C1\c2ccccc2Sc2ccc(Cl)cc21	none
COc1ccccc1-c1nnc2sc(-c3cc4ccccc4o3)nn12	PrP 5UTR inh 54 (no result: TcdB inh) | PrP UTR cherry 64
C[C@@H]1CCCCO[C@H](CN(C)Cc2ccc(C(=O)O)cc2)[C@H](C)CN([C@H](C)CO)C(=O)c2cc(NC(=O)c3ccccc3)ccc2O1	none (no result: PrP 5UTR inh, Mtb UGM inh, Y pestis TopoI, Vc quorum ag)
CCCN1[C@@H]2Cn3c(ccc(-c4ccncc4)c3=O)[C@H]1[C@@H](C(=O)NCC1CC1)[C@@H]2CO	none (no result: PrP 5UTR inh, Mtb UGM inh, Y pestis TopoI, Vc quorum ag)
C[C@H]1CN([C@@H](C)CO)C(=O)c2cccc(NS(=O)(=O)c3ccc(Cl)cc3)c2O[C@@H]1CN(C)C(=O)Nc1cccc2ccccc12	none (no result: PrP 5UTR inh, Mtb UGM inh, Y pestis TopoI, Vc quorum ag)
O=C(Nc1nncs1)c1cc2c(s1)CCC2	none
CCOC(=O)c1c(C)[nH]c(C2=NNC(=NC3CC3)SC2)c1C	PrP 5UTR inh 70.8 (no result: TcdB inh, Vc quorum ag) | PrP UTR cherry 53.6
CSc1nc(-c2ccc(C)cc2)nc(C(Cl)Cl)n1	none (no result: TcdB inh)
CCSc1nc(-c2ccccc2)nc(C(Cl)Cl)n1	PrP 5UTR inh 63 | PrP UTR cherry 79
Cc1nnc(SCC(=O)Nc2cc(-c3cc(C)c(C)cc3C)nn2-c2ccccc2)s1	PrP 5UTR inh 58.9 | PrP UTR cherry inactive
O=C(Nc1ccccc1)[C@@H]1[C@@H](CO)[C@@H]2Cn3c(cccc3=O)[C@H]1N2Cc1ccncc1	none (no result: PrP 5UTR inh, Mtb UGM inh, Y pestis TopoI, Vc quorum ag)
CCOC(=O)c1c(C)[nH]c(/C(C)=N/O)c1C	none
Cc1nn(CCc2nn[nH]n2)c2nc(-c3ccc(C4CCCCC4)cc3)cc(C(F)(F)F)c12	PrP 5UTR inh 63 | PrP UTR cherry inactive
CC(=O)O[C@H]1C(=O)[C@@]2(C)C([C@H](OC(=O)c3ccccc3)[C@]3(O)C[C@H](OC(=O)[C@H](O)[C@@H](NC(=O)c4ccccc4)c4ccccc4)C(C)=C1C3(C)C)[C@]1(OC(C)=O)CO[C@@H]1C[C@H]2O (stereo not given in full)	PrP 5UTR inh 55.8 | PrP UTR cherry 67.8
CCOC(=O)C1(CC)Oc2ccccc2C(c2ccc(OC)cc2)=C1C(=O)OC (stereo not given)	PrP 5UTR inh 71 (no result: Mtb UGM inh) | PrP UTR cherry inactive
COc1ccc(S(=O)(=O)N(C)C[C@H]2OCCCC[C@@H](C)Oc3ccc(N(C)C)cc3C(=O)N([C@@H](C)CO)C[C@@H]2C)cc1	none (no result: PrP 5UTR inh, Mtb UGM inh, Y pestis TopoI, Vc quorum ag)
COc1ccc(NC(=O)N(C)C[C@@H]2OCCCC[C@@H](C)Oc3ccc(NC(=O)NC4CCCCC4)cc3C(=O)N([C@@H](C)CO)C[C@H]2C)cc1	none (no result: PrP 5UTR inh, Mtb UGM inh, Y pestis TopoI, Vc quorum ag)
C[C@H]1CN([C@@H](C)CO)C(=O)c2cc(NC(=O)Cc3cn(C)c4ccccc34)ccc2O[C@@H]1CN(C)C(=O)NC1CCCCC1	none (no result: PrP 5UTR inh, Mtb UGM inh, Y pestis TopoI, Vc quorum ag)
O=C(c1cccc(F)c1)N1CC(=O)N2[C@@H](CO)[C@H](c3ccc(C4=CCCC4)cc3)[C@@H]2C1	none (no result: PrP 5UTR inh, Mtb UGM inh, Y pestis TopoI, Vc quorum ag)
COc1ccc(OC)c(-c2nnc3n2N=C(c2ccc(OC)c(OC4CCCC4)c2)CS3)c1	PrP 5UTR inh 65 | PrP UTR cherry 86
C[C@H](CO)N1C[C@H](C)[C@H](CN(C)S(=O)(=O)c2cccc(F)c2)Oc2ncc(C#CC3CC3)cc2C1=O	none (no result: PrP 5UTR inh, Mtb UGM inh, Y pestis TopoI, Vc quorum ag)
O=C(CSc1ncn[nH]1)Nc1ncc(C(F)(F)F)cc1Cl	PrP 5UTR inh 75 | PrP UTR cherry inactive
COc1ccc(C(=O)NCc2nnc(SC)n2Cc2ccccc2)cc1	PrP 5UTR inh 54 | PrP UTR cherry inactive
O=C(/C=C/c1ccco1)Nc1ccccn1	none (no result: TcdB inh)

From PubChem
